Inhibition data for 59 compounds are collected here from PubChem BioAssay AID1259422 (The Scripps Research Institute Molecular Screening Center, 2018).

Out of some 640,000 compounds screened, about 9,300 (1.5%) were called active. Cut-off read from the data, not from the text of the source: active = inhibition above about 32%; inactive = the rest. Only a selection was taken, and actives are over-represented in it overall.

The assay is described as follows: TEAD-YAP interaction inhibition, primary screen, TEAD-YAP interaction inhibitor project, luminescence, HEK-TIYL cells (AID 1259422).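 Note: 0% = median of test compound wells and 100% = reference inhibitor wells.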 Conditions: TEAD-Gal4/YAP UAS-luciferase luminescence, at 9.12 µM, hits give high values.
What is called inhibition is the change of the read-out against control, counted positive when it falls. On to `COc1ccc(OC(C)C(=O)Nc2ccc(C(=O)OC(C)C)cc2)cc1` (centres undefined), for which the inhibition was 11.3% (inactive).
For `O=S(=O)(c1ccc2ccccc2c1)N1CCSC1c1ccc2c3c(cccc13)CC2` (centres undefined) the value was -6.22% (inactive).
Next, `Clc1ccc(Cn2ncc3c(NCc4cccnc4)ncnc32)cc1`: 19.8% (inactive).
For `Cc1ncn(-c2ccc(Nc3nccc(N4CCc5[nH]ncc5C4)n3)cc2)n1` the value was 49.9% (active); for `N#CC(C#N)=Cc1ccc(N2CCN(Cc3ccccc3)CC2)c([N+](=O)[O-])c1`, 4.11% (inactive); for `O=C(/C=C\c1ccccc1)N1CCN(Cc2nnnn2-c2cccc(F)c2)CC1`, 14.7% (inactive).
Consider `COc1ccc(/C=N/NC(=O)CNc2cccc3ccccc23)cc1Cl`, for which the inhibition is 8.35% (inactive).
For `COCCCNc1ncnc2ccc(I)cc12` the value was 29.9% (inactive).
For the compound `CC1=C(C(=O)OCCOc2ccccc2)C(c2cccc(Cl)c2Cl)C2=C(CC(c3ccccc3)CC2=O)N1` (centres undefined), the inhibition was 5.89% (inactive).
For `CC(=O)c1ccc(NC(=O)/C=C/c2cccc([N+](=O)[O-])c2)cc1` the value was -22.5% (inactive).
For `OCc1cccc(-c2cnn3c(NCc4cccs4)ccnc23)c1` the value was 102% (active).
Next, `Cc1cccc(Cc2nnc(CCC(=O)N3CCN(C)C[C@@H]3c3ccccc3)o2)c1`: -0.78% (inactive); `Cc1ccc2[nH]c3c(c2c1)CCCC3NC=O` (centres undefined): 5.42% (inactive).
`FC(F)(F)c1cccc(Nc2ccc(Br)cn2)c1`: the inhibition is 9.99% (inactive).
Next, `C=CCn1c(=S)[nH]c2sc(-c3ccccc3)cc2c1=O`: -58.7% (inactive).
On to `Cc1cc(C)n2cc(CN3CCc4ccccc4C3)nc2n1`, for which the inhibition is -0.09% (inactive).
For `CC(=O)Nc1nc(-c2ccc(C)c(C)c2)cs1` the value was -61.1% (inactive); for `c1ccc(Nc2nc(Nc3ccc(N4CCOCC4)cc3)nc3nc[nH]c23)cc1`, 24.1% (inactive); for `Cc1[nH]ncc1-c1ccc2nc(NC(=O)C3COc4ccccc4C3)sc2c1` (centres undefined), 60.2% (active).
On to `Cc1nn(C)c(C)c1NC(=O)c1c([N+](=O)[O-])cnn1C`, for which the inhibition was 4.42% (inactive).
`COc1cccc(NC(=O)CSc2nnc(-c3ccc(F)cc3)c(-c3ccc(F)cc3)n2)c1`: the inhibition was 16.5% (inactive).
Next, `Oc1ccc(CCNc2nc(Nc3ccc(N4CCOCC4)cc3)nc3c2ncn3-c2ccccc2)cc1`: 9.04% (inactive); `COc1cc(/C=C2/SC(N)=NC2=O)cc(OC)c1OC`: 6.04% (inactive); `CS(=O)(=O)N(CC(=O)NCCC1=CCCCC1)c1ccc(OCc2ccccc2)cc1`: 5.23% (inactive).
For `Cc1c(C(=O)N2CCN(c3ccc(F)cc3)CC2)sc2ncnc(N(C)c3ccccc3)c12` the value was 6.56% (inactive).
Next, `CC(C)n1cnc2c(NCCCN3CCCC3=O)nc(Nc3ccc(-n4ccnc4)cc3)nc21`: 44.4% (active); `CCC(=O)N(Cc1ccco1)Cc1cc2cc3c(cc2[nH]c1=O)OCCO3`: -9.49% (inactive); `Cc1nc2ccccn2c1C(=O)NCc1ccc(Oc2ccccc2)cc1`: 62.4% (active).
Consider `Cc1cc(/C=C2/NC(=O)NC2=O)c(C)n1-c1ccc(Cl)cc1`, for which the inhibition is 4.42% (inactive).
For `Cn1ncc(Cl)c1-c1nc2ccccc2[nH]1` the value was -8.92% (inactive); for `Fc1ccc(CNc2ccnc3c(-c4ccsc4)cnn23)cc1`, -14.1% (inactive).
For `COc1ccc(OC)c(C2C=C(c3ccc(Br)cc3)Nc3ncnn32)c1` (centres undefined) the value was 3.26% (inactive); for `C=CCOc1ccc(/C=C2\SC(=S)N(CCC(=O)O)C2=O)cc1`, 50.1% (active); for `C/C=C/c1ccc(Oc2ccc([N+](=O)[O-])c3cnccc23)c(OC)c1`, -0.05% (inactive).
Next, `CCN1CCN(C(=O)c2ccc(OC)cc2OC)CC1`: 2.8% (inactive); `Cc1cccc2c1[nH]c1nc(N/N=C\c3ccc(O)cc3)nnc12`: -16.6% (inactive); `COC(=O)/C=C(C(=O)OC)/C(C(=O)OC)=C1\Nc2ccccc2NC1=O`: 8.52% (inactive).
Regarding `CCOC(=O)C1=C(C)NC2=C(C(=O)c3ccccc32)C1c1cccc(F)c1` (centres undefined), the inhibition is -6.85% (inactive).
Next, `CCc1c(C(=O)N2CCN(c3cccc(Cl)c3)CC2)[nH]c(C)c1C(C)=O`: 52.2% (active); `O=C(Nc1ccc(Br)cn1)c1ccccc1Cl`: -0.48% (inactive).
For `O=C1c2cc(O)ccc2-c2ccc(O)cc21` the value was -8.01% (inactive).
Next, `CNC(=O)c1ccccc1Nc1cc(NC(=O)Cc2ccc(F)c(F)c2)ncc1C(F)(F)F`: 65.4% (active); `COC(=O)N/N=C\c1ccc(-c2cccc(Cl)c2)o1`: -22.7% (inactive); `Cc1cccc(-n2c(SCC(=O)NNC(=O)c3ccco3)nnc2-c2cccnc2)c1C`: -0.49% (inactive).
Regarding `COc1ccc2occ(C(=O)c3ccc(N=C(C)N(C)C)cc3)c2c1`, the inhibition is -23.4% (inactive).
Next, `CCN(CC)c1ccc2cc(-c3csc(-c4nc(-c5cc6ccc(N(CC)CC)cc6oc5=O)cs4)n3)c(=O)oc2c1`: 4.64% (inactive).
For `CCOC(=O)c1c(/N=C/c2cccc(OC)c2OC)sc2c1CCN(CC)C2` the value was 4.12% (inactive); for `Cc1nc2sc(C(c3ccc([N+](=O)[O-])cc3)N3CC(C)CC(C)C3)c(O)n2n1` (centres undefined), 21.1% (inactive).
Next, `CC(=O)Nc1cccc(-c2nc3cccnc3s2)c1`: -43.1% (inactive); `CCOc1ccccc1C(=O)NCc1ccccc1`: -14.4% (inactive).
Regarding `O=[N+]([O-])c1ccc2oc(-c3cccc(O)c3)nc2c1`, the inhibition was 73.9% (active).
Regarding `O=C(O)C(CCC(=O)N1CCOCC1)N1C(=O)c2ccccc2C1=O` (centres undefined), the inhibition is -9.92% (inactive).
Next, `Cc1cc(C(=O)COC(=O)C(CC(C)C)NC(N)=O)c(C)n1Cc1cccs1` (centres undefined): 66.1% (active).
For `O=C(O)c1cc(-c2ccc(-c3ccccc3)cc2)nc2ccccc12` the value was 84.8% (active); for `COc1ccc(/C=C(/NC(=O)c2ccco2)C(=O)Nc2cccc(O)c2)cc1`, 0.64% (inactive).
As to `CC(=O)c1ccc(N2CCN(c3cccc[n+]3C)CC2)cc1`, the inhibition is -8.59% (inactive).
Consider `COc1cc(Nc2nc(NCc3cccnc3)nc3c2ncn3-c2ccsc2)cc(OC)c1OC`, for which the inhibition is 0.91% (inactive).
Next, `CC(C)(C)c1ccc(OCC(=O)Nc2ccccc2[N+](=O)[O-])cc1`: 2.77% (inactive).
Next, `Cc1nc(N2CCN(c3ccccn3)CC2)c2c(C)c(C(=O)NCCN3CCOCC3)sc2n1`: 14.5% (inactive).
